# Shown are actives, neighbours in structure and some others; about 6.5% of the full set was active somewhere.
# Vaccinia Venus: vaccinia inhibition (Venus reporter). Potency, µM (titrated, usually from 36.5 µM), usual class: inhibitors. 330,000 compounds, 0.46% hits. Vaccinia virus Venus reporter expression, fluorescence; calls by dose curve; tested in A549 cells; further: nearly all actives have a fitted effect of over 30% in size
# LASV entry inh: Lassa virus entry inhibition; Lassa virus pseudotype entry inhibition, cell reporter; Potency, µM (titrated, usually from 37.9 µM), usual class: inhibitors; 300,000 compounds, 1.2% hits; calls by dose curve; tested in HEK293 cells; further: nearly all actives have a fitted effect of over 50% in size
# VACV mCherry inh: inhibitors of vaccinia virus infection (mCherry reporter signal). Vaccinia virus mCherry reporter infection, fluorescence. Potency, µM (highest dose often 36.5 µM), usual class: inhibitors. 310,000 compounds, 0.63% hits; calls by dose curve; tested in A549 cells; further: nearly all actives have a fitted effect of over 35% in size
# FMDV antiviral: blocks foot and mouth disease virus; FMDV antiviral cell-based qHTS; Potency, µM (top dose mostly 57.9 µM), usual class: inhibitors; 410,000 compounds, 1.2% hits; AID 1159524; calls by dose curve; tested in HEK293T cells; further: read-out not given here; nearly all actives have a fitted effect of over 45% in size
# HCMV inh: inhibitors of human cytomegalovirus. AID 1259415. 410,000 compounds, 4.5% hits. activity change, negative = inhibition, % at 57.5 µM. HFF cells, HCMV-luciferase reporter, 72 h; stronger effect = lower value; in the data active means activity change below about -60%; inconclusive means no clear call, values can overlap the other calls; inactive means above about -39%
#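 Two compound doses tested in HFFs infected with HCMV-luciferase, MOI 1 PFU/cell, 72 h at 37C. Lysate luminescence read with OneGlo; data normalized against buffer-only and 10uM Salinomycin inhibitor controls.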
# MARV entry inh: inhibitors of Marburg virus binding or cell entry | Marburg virus pseudotyped entry inhibition, cell reporter | Potency, µM (highest dose often 37.8 µM), actives largely listed as inhibitors | 300,000 compounds, 1.8% hits | AID 540276; calls by dose curve; tested in HEK293 cells
# A number is an active result; n = inactive; u = inconclusive; x = no result given; [ ] = dose if it differs, or a comment.
SMILES,Vaccinia Venus,LASV entry inh,VACV mCherry inh,FMDV antiviral,HCMV inh,MARV entry inh
CC(C)Oc1ccc(CNC(=O)c2ccc3nc(C(C)C)oc3c2)cc1,n[7.34 µM],u,n[7.34 µM],n,n,x
Cc1cc(C)n(Cc2cccc(C(=O)NCC3Cc4cccc(-c5ncccn5)c4O3)c2)n1 (stereo unspecified),n,x,n,n,x,x
CC(=O)Nc1cccc(-c2ccnc3c2CC(C(=O)NCCc2ccccc2)O3)c1 (stereo unspecified),n,x,n,u,-86,x
Cc1cccc(CCNC(=O)CCc2c(C)nc3c(c(C)nn3-c3ccccc3)c2C)c1,n,n,n,u,n,u
CC(C)=CCC/C(C)=C/CO/N=C1\C[C@@H](O)[C@@H](O)[C@@H]2[C@@H]3C(=O)N(C[C@@H]4CCCO4)C(=O)[C@@H]3CC[C@@H]12,x,x,x,x,x,n
CCOc1ccc2nc(N3C(=O)/C(=C/c4ccccc4)NC3=S)sc2c1,n,12.6µM,n,n,n,u
COCc1c(C(=O)NC2CCCC2)cnn1-c1nccc(-c2cccs2)n1,n,x,n,n,x,x
CCc1nc(SCC(=O)NC2CCCC2)c2oc3ccccc3c2n1,n,n,n,n,n,n
Cn1c(=O)c(-c2cc(F)cc(F)c2)nc2cnc(N3CCNCC3)nc21,x,x,x,n,x,x
CCNC(=O)CSC1=N/C(=C\c2ccc(O)c(OCC)c2)C(=O)N1c1ccc(OC(F)F)cc1,n,n,n,n,-70,n
CCNC(=S)NNC(=O)c1ccc(S(=O)(=O)NCc2ccco2)cc1,n,n,n,n,-100.1,u
O=C(NCCC(c1ccccc1)c1ccco1)c1cccs1 (stereo unspecified),x,x,x,n,n,x
CCCC(=O)N1CCN(c2ccc(NC(=O)c3ccc([N+](=O)[O-])o3)cc2)CC1,10µM,u,10µM,n,-96.2,u
Cc1cccc(C)c1N=CN1c2ccccc2-n2cccc2C1CCc1ccccc1 (stereo unspecified),x,x,x,x,n,x
Cc1oc2ccc(O)c(CN(C)Cc3ccccc3)c2c1C(=O)Nc1cccc(Cl)c1C,n,u,n,u,-66,u
COCCNc1ccnc(-c2ccccc2CN(C)C)n1,n,x,n,n,x,x
CC(C)(C)n1nnnc1CN(Cc1ccco1)Cc1cc2cc3c(cc2[nH]c1=O)OCO3,n,n,x,n,-65,n
O=C1C(=Cc2ccc(Cl)cc2)Cc2ccccc21,n,x,n,n,n,x
CC(=O)N1CCN(S(=O)(=O)c2cccc(C(=O)N(C)Cc3ccc(C)o3)c2)CC1,n,n,n,n,n,n
CCOC(=O)c1ccc(N2C(=O)c3n[nH]c(-c4ccco4)c3C2c2ccc(C(=O)OC)cc2)cc1 (stereo unspecified),n,u,n,u,-80,u
Cc1cccc(NS(=O)(=O)c2c(C)nc3sccn3c2=O)c1C,n,n,n,n,n,x
CN(C)CCCNc1cc(N2CCN(C)CC2)ncn1,n,x,n,x,x,x
COc1cc(/C=C/c2ccnc3ccccc23)cc(OC)c1OC,n,x,n,x,x,x
O=C(Nc1ccc(-c2nc3cccnc3s2)cc1)c1cccnc1Cl,n,3.5µM,n,n,n,u
COc1cccc(-c2cc(C(=O)Nc3cnn(Cc4ccc(Cl)cc4Cl)c3)no2)c1,11.2µM,u,u,n,u,n
SMILES,Vaccinia Venus,LASV entry inh,VACV mCherry inh,FMDV antiviral,HCMV inh,MARV entry inh
Cc1cc(-c2ccnc(-n3ncc(C(=O)NCCc4cccnc4)c3C)n2)c(C)s1,n,x,n,n,x,x
COc1ccc(OC)c(-c2csc(NC(=O)CSc3ccccc3)n2)c1,n,16µM,u,n,u,u
Cc1ccccc1NC(=O)CSc1nnc(-c2ccccn2)o1,n,n,n,n,n,u
COc1cc(OC)cc(C(=O)NCC(=O)N2CC=C(c3ccccc3)CC2)c1,u,n,u,n,n,u
Cc1cc(N2CCN(C(=O)c3ccco3)CC2)n2nc(-c3cccc(F)c3)cc2n1,x,n,x,u,-63,u
Cc1cccc(N2CCN(C(=O)c3ccc4c(c3)NC(=O)C(CSCc3cccc(F)c3)N4)CC2C)c1 (stereo unspecified),x,x,x,n,-82.8,x
CC(=O)n1cc(-c2ccncc2)c2ccccc21,n,x,n,n,-94,x
CC1(C)C(=O)Nc2ccccc2N1C(=O)Cn1ncc(Cl)c(Cl)c1=O,x,x,x,n,n,x
COc1cc(/C=N/NC(=O)c2ccc(-c3ccccc3)cc2)cc(OC)c1OC,u,n,5.6µM,n,u,n
COc1cc(NC(=O)c2ccc(Cl)cc2Cl)ccc1-c1cc2ccccc2oc1=O,n,u,n,n,-91,n
CCc1cc2cc(C(=O)Nc3ccc(C)cc3)sc2s1,n,u,n,n,-67,n
COc1ccc(-c2csc(NC(=O)C3CCN(C(=O)c4ccc(F)cc4)CC3)n2)cc1OC,u,15.8µM,n,35.5µM,x,u
CC(C)C(=O)N1CCN(c2nc(-c3ccc(Cl)cc3)cs2)CC1,x,x,x,n,-70,x
COc1ccc(NC(=O)CSc2c3c(nc4ccc(Cl)cc24)CCCC3)cc1Cl,n,n,n,u,-79.8,n
COc1cc(OC)cc(C(=O)Nc2cccc(-c3cn4ccsc4n3)c2)c1,n,n,n,n,u,x

# Screens from PubChem BioAssay.
